Rows were chosen to be rich in hits. Some 14% of all compounds tested hit in one or more screens of this group.
Pf growth 48h: Primary qHTS for delayed death inhibitors of the malarial parasite plastid, 48 hour incubation | P. falciparum luciferase growth in erythrocytes, 48 h | Potency, µM (top dose mostly 28.7 µM), hits mostly inhibitors | 310,000 tested, 5.9% active | AID 504832, 2011
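Compounds are pin-transferred into medium, infected erythrocytes (2% hematocrit, 0.1% parasitemia final) are added, and plates sit one parasite generation at 37 C in 5% CO2. Detection reagent is then added and luminescence measured.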
Sm TGR block: qHTS Assay for the Inhibitors of Schistosoma Mansoni Peroxiredoxins. Schistosoma mansoni thioredoxin glutathione reductase (TGR), Q962Y6. purified TGR, DTNB reduction, TNB absorbance 405 nm. Potency, µM (highest dose often 114 µM), usual class: inhibitors. 360,000 tested, 3% active; also: nearly all actives have a fitted effect of over 60% in size
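First, TGR (20 nM dispensed) and NADPH were mixed with compound. Second, a 15 min room-temperature incubation followed. Third, further NADPH and then DTNB were added to start the reaction. Finally, TNB absorbance was monitored kinetically.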
Pf growth 96h: Primary qHTS for delayed death inhibitors of the malarial parasite plastid, 96 hour incubation. P. falciparum luciferase reporter growth, 96 h. Potency, µM (titrated, usually from 28.7 µM), actives largely listed as inhibitors. 320,000 tested, 6.9% active. AID 504834, 2011
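P. falciparum expressing integrated firefly luciferase grown in erythrocytes (2% hematocrit, 0.05% parasitemia final) with compounds for 96 hours at 37 C, 5% CO2. Growth inhibition read as loss of luminescence after adding luciferase detection reagent.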
HCMV inh: qHTS Assay for inhibitors of the human cytomegalovirus (HCMV); HFF cells, HCMV-luciferase reporter, 72 h; active compounds read low; activity change, negative = inhibition, % at 57.5 µM; 410,000 tested, 4.5% active; in the data active = activity change below about -60%; inconclusive = no clear call, values can overlap the other calls; inactive = above about -39%
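Inhibition of viral replication was scored as loss of reporter luminescence in HFFs infected with HCMV-luciferase (MOI 1 PFU/cell) for 72 h; compounds tested at 2 doses, normalized to buffer and Salinomycin controls.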
FBPA Giardia inh: qHTS Assay for Inhibitors of Fructose-1,6-bisphosphate Aldolase from Giardia Lamblia; A8B2U2; purified Giardia FBPA; Potency, µM (titrated, usually from 59.6 µM), hits mostly inhibitors; 290,000 tested, 0.71% active; also: nearly all actives have a fitted effect of over 55% in size
Target sequence (A8B2U2 whole entry, looked up): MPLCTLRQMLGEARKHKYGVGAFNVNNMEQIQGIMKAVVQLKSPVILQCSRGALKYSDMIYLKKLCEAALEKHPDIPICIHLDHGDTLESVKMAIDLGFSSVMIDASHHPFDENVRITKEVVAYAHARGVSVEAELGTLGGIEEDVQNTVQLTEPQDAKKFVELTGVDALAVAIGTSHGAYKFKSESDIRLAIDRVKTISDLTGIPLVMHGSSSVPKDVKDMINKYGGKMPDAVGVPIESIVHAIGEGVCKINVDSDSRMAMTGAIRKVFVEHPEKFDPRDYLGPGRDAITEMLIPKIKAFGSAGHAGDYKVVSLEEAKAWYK
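Giardia FBPA (40 nM reagent) was preincubated 10 min at RT with compound (up to 57.5 uM final), then substrate plus GAPDH/TPI/NAD/arsenate coupling system with diaphorase/resazurin was added; resorufin fluorescence (525/598 nm) was read after 20 min.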
Hits are given with their value; i = inactive; ? = inconclusive; nt = no result given; [ ] = remark or other dose. Unless noted, calls follow the shape of the dose curve; as a rule, active = well fitted curve in the direction sought with a large enough effect; inconclusive = small, poorly fitted or top-dose-only effect, or another doubt; inactive = no such curve, though single readings can be large; an effect the other way counts as inactive or inconclusive.

SMILES	Pf growth 48h	Sm TGR block	Pf growth 96h	HCMV inh	FBPA Giardia inh
Cc1cc(=O)oc2c(C)c(OC(C)C(=O)NCC(O)c3ccccc3)ccc12 (centres undefined)	?	i	?	?	i
O=C(CCN1CCN(c2ccccc2)CC1)N/N=C/c1ccc([N+](=O)[O-])o1	?	31.6µM	10.4µM	i	i
NC1=NC(=O)C(CC(=O)c2ccc(Cl)cc2)S1 (centres undefined)	i	20µM	i	i	i
CCCCNc1c(-c2cccc(SC3CCCCC3)c2)nc2ccc(Cl)cn12	10.4µM	i	?	i	nt
Cc1ccc(NC(=O)C(Cc2ccccc2)NS(=O)(=O)c2ccc3c(c2)c(=O)n(C)c(=O)n3C)cc1 (centres undefined)	nt	i	nt	i	nt
N=c1c(C(=O)NCC2CCCO2)cc2c(=O)n3ccccc3nc2n1C1CCCC1 (centres undefined)	i	i	i	i	i
O=C(/C=C/c1ccc(OC(F)F)cc1)Nc1cccc(S(=O)(=O)N2CCOCC2)c1	i	i	?	-75.0	nt
COc1cc(OC)cc(-c2nnc3n2N=C(c2c(OC)cccc2OC)CS3)c1	nt	nt	nt	nt	i
O=C(OCc1ccccc1)C1=NNC2C(=O)N(Cc3ccccc3)C(=O)C12 (centres undefined)	i	nt	i	i	i
COC(=O)c1cccnc1-n1c(=O)c2cccnc2n(Cc2ccc([N+](=O)[O-])cc2)c1=O	10.4µM	i	?	i	i
COCCn1c(SCc2ccccc2Cl)nc2c1c(=O)[nH]c(=O)n2C	i	i	i	i	i
CCC(=O)Nc1cccc(C(=O)/C=C/c2cccs2)c1	?	nt	?	-61.6	i
CCCCNC(=O)c1ccc(Cn2c(=S)[nH]c3c([nH]c4ccc(OC)cc43)c2=O)cc1	?	i	?	i	i
CC(C)(C)NC(=O)CCN(/N=C/c1ccccc1O)C1=NS(=O)(=O)c2ccccc21	?	i	i	i	i
CC(C)CCN1CCN(Cc2ccon2)CC1CCO (centres undefined)	i	i	i	i	i
O=C(NCc1ccco1)c1cccc2ccccc12	i	i	i	i	i
COc1cc(OC)c(C=CC(=O)c2ccccc2O)c(OC)c1	nt	nt	nt	-64	nt
Cc1ccc(C2C=C(c3ccc(Cl)cc3)Nc3nc(NS(=O)(=O)c4ccccc4)nn32)cc1 (centres undefined)	nt	31.6µM	nt	i	nt
COc1ccc(C2=NN(CC(=O)NCC(OC)OC)C(=O)CC2)cc1	i	i	i	i	i
O=C(/C=C/c1cccc(Cl)c1)NCCN1CCOCC1	i	i	i	i	i
CN(C)CCCNc1nc(-c2ccc(Cl)cc2)nc2ccccc12	10µM	i	i	i	i
O=[N+]([O-])c1cccc(N=NNc2cccc([N+](=O)[O-])c2)c1	nt	nt	nt	i	nt
O=C(NCc1ccccc1CN1CCCC1)c1ccc(Cl)c(S(=O)(=O)N2CCCC2)c1	13.1µM	i	11.7µM	i	nt
Oc1c(Cl)cc(CN2CCCCC2)c2cccnc12	3.7µM	4.5µM	i	nt	?
CC1(Cc2cccc(C(F)(F)F)c2)C(=O)Nc2ccc(-c3ccc(F)c(Cl)c3)cc21 (centres undefined)	nt	nt	nt	i	nt
SMILES	Pf growth 48h	Sm TGR block	Pf growth 96h	HCMV inh	FBPA Giardia inh
CN(C)S(=O)(=O)c1cccc(NC(=O)/C=C/c2ccc(S(=O)(=O)N3CCOCC3)cc2)c1	8.28µM	i	?	i	nt
CCOC(=O)C1CCCN(C(=O)c2cc(S(=O)(=O)N3CCCCC3)ccc2C)C1 (centres undefined)	8.28µM	i	?	i	i
COc1ccc(-n2nc3c(N4CCCC(C(=O)NCCc5ccc(C)cc5)C4)nnc(C)c3c2C)cc1 (centres undefined)	nt	i	nt	i	nt
CCC1=C(OC(=O)N(CC)CC)N2C(=O)OC(=NCCc3c[nH]c4ccccc34)[C@]2(Cc2ccccc2)[C@H]2C1=CC[C@H]1C(=O)N(CC(=O)OC)C(=O)[C@H]12	5.2µM	i	13µM	i	i
COc1cccc(C(=O)N(Cc2ccco2)Cc2cc3cccc(C)c3[nH]c2=O)c1	i	i	i	i	i
CCc1ccc(NC(=O)CSc2nc3ccccc3c(=O)n2CCCN2CCC(C)CC2)cc1	?	i	i	-107.6	i
N#Cc1cn(CCOc2ccc(F)cc2)c2ccccc12	10µM	i	i	i	i
Cc1ccc(C)c(NC(=O)CCCN2C(=O)C(c3ccccc3)Oc3cccnc32)c1 (centres undefined)	nt	i	nt	i	nt
CCN(c1ccccc1)c1nnc(NC(=O)Nc2ccccc2F)s1	nt	i	nt	i	nt
Cc1ccc(S(=O)(=O)NC(=S)NC2CCCCC2)cc1	i	32µM	i	i	i
Cc1ccc(NC(=O)CCN2CCN(C/C=C/c3ccccc3)CC2)cc1C	6.57µM	i	i	i	i[12.9 µM]
Cc1ccc(NC(=O)C2CCCN2S(=O)(=O)c2cccc3cccnc23)cc1 (centres undefined)	nt	i	nt	i	nt
Cc1cc([N+](=O)[O-])cc2c1NC(=O)C2(O)N1CCCCCC1 (centres undefined)	i	i	10.4µM	i	i
O=C(NC(=S)Nc1ccc(N2CCOCC2)cc1)c1cccc(Cl)c1Cl	i	i	i	i	i
O=C(Nc1ccc(N2CCN(C(=O)c3ccccc3)CC2)cc1)c1ccc2c(c1)OCCO2	?	i	?	-69	nt
COC(=O)c1ccc(C23CC4(C2)[C@H](CN(Cc2ccc(-c5ccccc5)cc2)[C@@H]4c2ccccc2)C3c2ccc(C(F)(F)F)cc2)cc1 (some centres undefined)	?	i	?	i	i
CCOC(=O)c1cnc2ccc(C(=O)OC)cc2c1Nc1ccccc1CC	nt	i	nt	i	nt
COc1ccccc1CNC(=O)Cc1ccccc1	i	i	i	i	i
COc1ccc(OC)c(-n2c(SCC(=O)NCc3ccco3)nnc2-c2c[nH]c3ccccc23)c1	nt	?	2.6µM	i	i
CN(c1ccccc1C(=O)O)S(=O)(=O)c1ccc2[nH]c(=O)oc2c1	i	i	i	i	nt
CCCCNc1c(-c2ccc(-c3ccc(C(C)=O)cc3)c(OC)c2)nc2cc(C)ccn12	nt	nt	nt	-93	nt
COC(=O)c1ccccc1S(=O)(=O)N(Cc1cc2cc3c(cc2[nH]c1=O)OCO3)C1CCCCC1	8.28µM	i	i	nt	i
COc1ccc(COC(=O)N/N=C2/C[C@@H](O)[C@@H](O)[C@@H]3[C@@H]4C(=O)N(C5CCCCC5)C(=O)[C@H]4CC[C@H]23)cc1	nt	nt	nt	nt	i[12.9 µM]
CCCS(=O)(=O)N1CCN(C2CCC(C)CC2)CC1 (centres undefined)	i	nt	10µM	i	?
CCC1CSC(Nc2ccc(C(=O)/C=C/c3ccc(Oc4ccccc4)cc3)cc2)=N1 (centres undefined)	10µM	i	6.6µM	i	i
O=C(C1COc2ccccc2O1)N1CCN(c2ccccc2)CC1 (centres undefined)	?	i	nt	i	i
C=CCNCc1cccn1-c1sc2c(c1C#N)CCCC2	i	i	i	i	i
O=C(Nc1ccc([N+](=O)[O-])cc1)Nc1nc(-c2ccc(Cl)s2)cs1	1.9µM	i	?	-100	i

Bioassay records deposited in PubChem BioAssay by National Center for Advancing Translational Sciences (NCATS).
